hDAT+cocaine = human DAT dopamine uptake with cocaine, either direction; LLC-PK1 hDAT cells, [14C]-dopamine uptake with cocaine IC80; actives deviate in either direction; B-score at 10 µM; actives 1.3% (n = 110,000); AID 449768;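 active = Z score or B-score, a plate-position-corrected score, falls beyond the plate's 99.7% confidence bounds, in either direction; inactive = both scores lie inside the 99.7% bounds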
D1 allo mod = allosterically modulates the human D1 dopamine receptor | P21728 | HEK293 D1, CRE-luciferase, dopamine EC30 potentiation; actives deviate in either direction | B-score at 10 µM | actives 5.9% (n = 58,000) | AID 641;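 active = luminescence count or its row- and column-corrected plate score outside the 99.7% band of the plate's sample wells, on either side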
FXIa mix inh = factor XIa (human) inhibition, mixture screen | purified FXIa, fluorogenic substrate, pooled mixtures | actives 0.19% (n = 62,000) | P03951 | inhibition, % at 5 µM | AID 680;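 note: each value is inhibition by a whole ten-compound pool holding the compound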
Target sequence (P03951 19-387 limits assumed): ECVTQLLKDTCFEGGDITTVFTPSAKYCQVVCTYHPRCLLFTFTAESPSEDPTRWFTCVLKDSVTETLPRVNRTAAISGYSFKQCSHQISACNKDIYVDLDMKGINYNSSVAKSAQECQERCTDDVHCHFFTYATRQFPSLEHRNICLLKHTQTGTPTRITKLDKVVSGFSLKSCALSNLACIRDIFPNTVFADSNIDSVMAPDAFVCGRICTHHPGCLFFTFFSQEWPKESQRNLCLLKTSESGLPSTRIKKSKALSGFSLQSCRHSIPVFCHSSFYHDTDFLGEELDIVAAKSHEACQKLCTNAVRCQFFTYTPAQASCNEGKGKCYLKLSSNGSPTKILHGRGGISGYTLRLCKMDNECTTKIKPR
Target sequence (P03951 388-625 limits assumed): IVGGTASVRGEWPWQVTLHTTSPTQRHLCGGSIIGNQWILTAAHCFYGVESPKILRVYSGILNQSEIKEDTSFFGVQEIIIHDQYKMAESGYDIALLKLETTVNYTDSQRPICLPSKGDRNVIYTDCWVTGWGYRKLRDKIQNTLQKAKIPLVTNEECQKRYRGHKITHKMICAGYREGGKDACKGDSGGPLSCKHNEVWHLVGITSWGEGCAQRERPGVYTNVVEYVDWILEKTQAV
M1 agonist = agonists of M1 muscarinic receptor | CHO-M1 cells, Fluo-4 calcium fluorescence, agonist mode; active compounds read high | B-score at 10 µM | actives 3% (n = 64,000);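 active = fluorescence rise, raw or as B-score row- and column-corrected plate score, outside the 99.7% band of its plate's samples, either direction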
FXIIa mix inh = blocks human factor XIIa in pooled compound mixtures | P00748 | purified FXIIa, fluorogenic substrate | inhibition, % at 5 µM | actives 0.2% (n = 62,000) | AID 684
M1 antagonist = blocks the rat M1 muscarinic receptor response to acetylcholine; AID 628; CHO-M1 cells, Fluo-4 calcium, ACh EC80 antagonist mode; active compounds read low; P08482; B-score at 10 µM; actives 3.4% (n = 64,000);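 active = calcium fluorescence response, raw or row-and-column corrected B-score, differing from the plate sample mean either way at a set confidence level, mostly lower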
D1 mod confirm = D1 receptor (human) allosteric modulation, confirmed. shares compounds with D1 allo mod. HEK293 D1 CRE-luciferase, dopamine EC30 potentiation; active compounds read high. luminescence at 10 µM. actives 88% (n = 2,200). AID 642;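 active = luminescence in either of two replicates above the same-plate mean plus 3 SD of the low-dose dopamine control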
D1 ag no DA = secondary test of D1 modulators: activity without dopamine; luminescence at 10 µM; actives 0.8% (n = 1,900); AID 646; HEK293 D1 CRE-luciferase, luminescence, no dopamine; active compounds read high; shares compounds with D1 allo mod; in the data active = luminescence above about 3900
Isoprot counter = counter-screen for D1 modulators: isoproterenol response in HEK293 cells; HEK293 D1 CRE-luciferase, isoproterenol EC30 counter-screen; calls only at 10 µM; shares compounds with D1 allo mod; actives 63% (n = 2,200); AID 647;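 active = luminescence in either replicate above plate mean of wells with a partly effective reference agonist dose plus 3 SD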;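 note: isoproterenol raises cAMP through native beta-adrenoceptor Gs so signal bypasses D1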
Large screens that a line does not name were inactive (follow-up assays come after a bar, where shown). In the library only some 7.4% were active in any assay of this set; here they are far more common. Cut-off read from the data, not from the text of the source, unless noted: active = inhibition above about 20% (passing the limit was not always enough); inactive = the rest.

CC(C(=O)NC1=NCCS1)N1C(=O)C2CC=CCC2C1=O (configuration not stated)	none
CCn1ncc(C2=NOC(C(=O)NCc3ccccc3)C2)c1C (configuration not stated)	D1 allo mod 7.7 | D1 mod confirm 12364 | D1 ag no DA inactive | Isoprot counter inactive
CCOC(=O)c1c(C)c2c(n1C)CCC/C2=N\O	D1 allo mod 6.5 | D1 mod confirm 9680 | D1 ag no DA inactive | Isoprot counter active
COc1ccc(Br)cc1CNC(=O)CCN1C(=O)COc2ccccc21	D1 allo mod 3.6 | D1 mod confirm 6192 | Isoprot counter inactive
Cc1cc(C(=O)Nc2ccc(C(=O)O)cc2)c(-c2ccccc2)o1	D1 allo mod 2.5 | D1 mod confirm 7724 | D1 ag no DA inactive | Isoprot counter active
CSc1nncc(-c2ccc(F)cc2)n1	D1 allo mod 8.2, M1 antagonist 2.6 | D1 mod confirm 8776 | Isoprot counter active
N#Cc1c(N)nc(-c2ccccc2)nc1-c1ccccc1	D1 allo mod 18 | D1 mod confirm 18844 | D1 ag no DA inactive | Isoprot counter inactive
COc1ccc(N2CCN(S(=O)(=O)c3cccs3)CC2)cc1	D1 allo mod 5 | D1 mod confirm 9608 | D1 ag no DA inactive | Isoprot counter inactive
O=C(c1ccc(NS(=O)(=O)c2cccs2)cc1)N1CCCCC1	none
O=C(Nc1ccc(S(=O)(=O)NCc2ccco2)cc1)c1ccc2ccccc2n1	none (no result: hDAT+cocaine)
CC(C)(C)c1ccc(-c2nc3c(C#N)c(-c4ccc5c(c4)OCO5)ccn3n2)cc1	none (no result: D1 allo mod, FXIa mix inh, M1 agonist, FXIIa mix inh, M1 antagonist)
CCOC(=O)c1[nH]c2cc(OC)c(OC)cc2c1NC(=O)CN(C)C1CCCCC1	D1 allo mod 4.3 | D1 mod confirm 10140 | D1 ag no DA inactive | Isoprot counter active
CNc1nc(C)c(C(=O)OCc2ccccc2)s1	D1 allo mod 18 | D1 mod confirm 16572 | D1 ag no DA inactive | Isoprot counter active
COc1ccc(C2c3c(oc4c(C)cc(C)cc4c3=O)C(=O)N2Cc2cccnc2)cc1OC (configuration not stated)	none (no result: hDAT+cocaine)
NC(=O)CSc1nnc(-c2cccnc2)n1CCc1ccccc1	none
O=C1C(Cl)=C(NCC2CCCO2)C(=O)N1Cc1ccccc1 (configuration not stated)	D1 allo mod 4.8 | D1 mod confirm 9896 | D1 ag no DA inactive | Isoprot counter inactive
CCOC(=O)C1CCCN(C(=O)COc2ccccc2O)C1 (configuration not stated)	none (no result: D1 allo mod, FXIa mix inh, M1 agonist, FXIIa mix inh, M1 antagonist)
CCC(c1nnnn1Cc1ccc(F)cc1)N(CCCO)Cc1cc2cc3c(cc2[nH]c1=O)OCO3 (configuration not stated)	D1 allo mod 5.5 | D1 mod confirm inactive | D1 ag no DA inactive | Isoprot counter inactive
CNC(=O)c1[nH]cnc1C(=O)N[C@@H](Cc1ccccc1)C(=O)OCc1ccccc1	none (no result: D1 allo mod, FXIa mix inh, M1 agonist, FXIIa mix inh, M1 antagonist)
CCOC(=O)c1sc2nc(N3CCOCC3)c3c(c2c1N)CC(C)(C)N(C)C3	D1 allo mod 3.1 (no result: FXIa mix inh, FXIIa mix inh) | D1 mod confirm 12684 | D1 ag no DA inactive | Isoprot counter active
Cc1ccccc1C(=O)NC(NCc1ccco1)C(Cl)(Cl)Cl (configuration not stated)	none (no result: D1 allo mod, FXIa mix inh, M1 agonist, FXIIa mix inh, M1 antagonist)
CCOC(=O)CSC1=C(C#N)C(c2ccc(C)o2)CC(=O)N1 (configuration not stated)	D1 allo mod 5.4 | D1 mod confirm 9204 | D1 ag no DA inactive | Isoprot counter inactive
COc1ccccc1N1CCN(S(=O)(=O)c2cccs2)CC1	none (no result: D1 allo mod, FXIa mix inh, M1 agonist, FXIIa mix inh, M1 antagonist)
CCOC(=O)CSc1nnc(CSc2nc3sc4c(c3c(=O)[nH]2)CCC4)n1-c1ccccc1	none (no result: D1 allo mod, FXIa mix inh, M1 agonist, FXIIa mix inh, M1 antagonist)
CCOc1ccc(N(CC)C(=O)COc2cc(=O)n(C)c3ccccc23)cc1	none
COc1ccc(-c2nnc(-c3ccc(Br)o3)o2)cc1OC	D1 allo mod 4.8 | D1 mod confirm 8496 | D1 ag no DA inactive | Isoprot counter inactive
CCOc1ccc(S(=O)(=O)Nc2cc(OC)ccc2OC)cc1	D1 allo mod 4.5 | D1 mod confirm 11952 | D1 ag no DA inactive | Isoprot counter active
CCOC(=O)c1[nH]c2ccc(F)cc2c1NC(=O)CN1CCc2cc(OC)c(OC)cc2C1	D1 allo mod 1.7 (no result: hDAT+cocaine) | D1 mod confirm 9280 | D1 ag no DA inactive | Isoprot counter active
COc1cccc(-c2nc(NC(C)C)c3ccccc3n2)c1O	none (no result: D1 allo mod, FXIa mix inh, FXIIa mix inh)
Cc1ccc(C(=O)N2CCN(c3ncnc4c3cnn4-c3ccccc3)CC2)cc1	none (no result: D1 allo mod, FXIa mix inh, M1 agonist, FXIIa mix inh, M1 antagonist)
CCC(=O)N1c2ccc(S(=O)(=O)CCC(=O)NC3CCCC3)cc2CC1C (configuration not stated)	none
c1ccc(Cn2nnc3c(N4CCc5ccccc54)ncnc32)cc1	D1 allo mod 3 | D1 mod confirm 6044 | D1 ag no DA inactive | Isoprot counter inactive
O=C(/C=C/c1ccccc1)NCCSc1ccc(Cl)cc1	none (no result: D1 allo mod, FXIa mix inh, M1 agonist, FXIIa mix inh, M1 antagonist)
Cc1cccc(NC(=S)NCc2ccc3c(c2)cc(C)n3C)c1C	none (no result: D1 allo mod, FXIa mix inh, M1 agonist, FXIIa mix inh, M1 antagonist)
COC(=O)c1sc(NC(=O)CSc2nc3cccnc3n2C2CCCCC2)nc1C	D1 allo mod 9.5 | D1 mod confirm 10416 | D1 ag no DA inactive | Isoprot counter active
CCOC(=O)CSc1nnc(CSc2nc3sc4c(c3c(=O)[nH]2)CCC4)n1C	D1 allo mod 2.6 | D1 mod confirm inactive | D1 ag no DA inactive | Isoprot counter inactive
C=C(C)CSc1nc(N)c2c(C)c(C)sc2n1	D1 allo mod 11 | D1 mod confirm 16788 | D1 ag no DA inactive | Isoprot counter active
CCNc1nc(NC(C)(C)C)nc(N(C#N)CC)n1	D1 allo mod 30 | D1 mod confirm 23548 | D1 ag no DA inactive | Isoprot counter active
CN(C)C(=O)N1CCC(C(=O)NCc2ccc(F)cc2Cl)CC1	D1 allo mod 3.9 | D1 mod confirm inactive | D1 ag no DA inactive | Isoprot counter inactive
OC[C@H]1O[C@@H](n2cnc3c(NC4CCCC4)ncnc32)[C@H](O)[C@@H]1O	D1 allo mod 5.5 | D1 mod confirm 7504 | D1 ag no DA inactive | Isoprot counter active
CC(C)c1nc(N2CCN(C(=O)c3ccco3)CC2)c2c3c(sc2n1)CCCC3	none
CC(=O)NC1CC2CCCC(C1)N2S(=O)(=O)c1ccccc1 (configuration not stated)	D1 allo mod 5.5 (no result: M1 agonist, M1 antagonist) | D1 mod confirm inactive | D1 ag no DA inactive | Isoprot counter inactive
CNC[C@H](O)c1cccc(O)c1	D1 allo mod 17 | D1 mod confirm 11024 | D1 ag no DA 5672 | Isoprot counter active
COc1ccccc1CNC(=O)C1CCCN1S(=O)(=O)c1cccc2cccnc12 (configuration not stated)	none
Cc1cccc(-c2c3c(=O)n(C)c(=O)n(C)c3cn2C(C)C)c1	D1 allo mod 14, M1 agonist 2.8 (no result: hDAT+cocaine) | D1 mod confirm 15796 | D1 ag no DA inactive | Isoprot counter active

Source: PubChem
